Data from PubChem BioAssay AID434927 (Sanford-Burnham Center for Chemical Genomics, 2010).
Activity calls are given as the source filed them.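 The calls were made as follows: active = inhibition above about 23% in any of six single-dose repeats (limit read from the data); inactive = the rest.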

The compounds below were run against Intestinal-type alkaline phosphatase (Homo sapiens) (UniProt P09923) (assay: human IAP inhibitors, confirmation, biochemical, luminescence, single concentration, uHTS hits (AID 434927;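 also: plate controls were DMSO wells with enzyme for no effect and wells lacking enzyme for full effect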)). Settings: purified human IAP, CDP-Star luminescence, 30 min; at 8.3 µM; hits give high values.
Sequence of Intestinal-type alkaline phosphatase (Homo sapiens) (P09923 whole entry, looked up): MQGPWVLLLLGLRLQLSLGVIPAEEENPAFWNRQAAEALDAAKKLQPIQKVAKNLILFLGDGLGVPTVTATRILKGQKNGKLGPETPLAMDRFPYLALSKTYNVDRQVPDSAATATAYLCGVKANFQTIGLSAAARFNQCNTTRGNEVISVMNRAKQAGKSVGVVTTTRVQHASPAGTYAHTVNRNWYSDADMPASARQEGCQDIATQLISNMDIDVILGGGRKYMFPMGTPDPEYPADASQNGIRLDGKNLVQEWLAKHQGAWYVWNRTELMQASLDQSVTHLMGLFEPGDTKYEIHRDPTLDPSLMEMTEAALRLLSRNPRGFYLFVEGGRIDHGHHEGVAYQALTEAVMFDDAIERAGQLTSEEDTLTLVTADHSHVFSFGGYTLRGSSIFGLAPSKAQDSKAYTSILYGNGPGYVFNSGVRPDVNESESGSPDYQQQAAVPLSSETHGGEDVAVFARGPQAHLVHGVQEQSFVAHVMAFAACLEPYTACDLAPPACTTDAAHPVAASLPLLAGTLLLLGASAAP

Structure (SMILES) | inhibition
Cc1ccc(S(=O)(=O)NCCC(=O)NNC(=O)COc2ccc(Br)cc2)cc1C | 41% (active)
CCCOCC(O)CC(CC)C(=O)NNC(=S)Nc1ccccc1 (stereo unspecified) | -138% (inactive)
Oc1ccc(N=Nc2c(O)ccc3ccccc23)cc1 | -91.9% (inactive)
CC(C)n1cc(CN2CCC(C(=O)Nc3cccc(-c4cccc(Cl)c4)c3)CC2)cn1 | -96.7% (inactive)
CCCCCCCn1c(=N)n(CC(=O)c2ccco2)c2ccccc21 | -49.6% (inactive)
CCn1c(C)nc2cc(C(=O)N/N=C/c3cccc(O)c3O)ccc21 | -42.9% (inactive)
Cc1cccc(-n2ncc3c(NNC(=O)c4ccco4)ncnc32)c1 | -74.5% (inactive)
O=C(/C=C/c1ccc(O)cc1)c1ccc(NC2=C(N3CCCCC3)C(=O)c3ccccc3C2=O)cc1 | -0.00319% (inactive)
CC1=NN(Cc2ccccc2)C(=O)/C1=C\c1ccc(N(C)C)cc1 | 65.6% (active)
COc1ccc(C2=Nc3cc(C)ccc3OC2)cc1 | 58.3% (active)
Cc1nc2c3ccccc3nc(NNC(=O)CCC(=O)N3CCCC(C)C3)n2n1 (stereo unspecified) | -41.6% (inactive)
COc1cc(NC(=O)NCC2CCN(Cc3ccccc3Cl)CC2)cc(OC)c1OC | -142% (inactive)
Cc1ccc(NC(=O)C2CC(=O)Nc3nc4ccccc4n32)c(C)c1 (stereo unspecified) | 38.4% (active)
CC(C)CCNc1ncnc2c1nnn2Cc1ccccc1Cl | 40.2% (active)
O=C(Nc1ccon1)c1nc[nH]c1C(=O)NCc1ccccc1 | 88.5% (active)
COc1ccc(C(=O)Nc2cccc3c2C(=O)NC3=O)cc1S(=O)(=O)N1CCOCC1 | -85.1% (inactive)
